Experimental data taken from PubChem BioAssay (Tox21).
Inconclusive results are not listed. Active and inactive are the calls of the source. Unless noted, calls come from the whole dose curve; as a rule, active = well fitted curve in the direction sought with a large enough effect in the repeat runs; inconclusive = weak or mixed curves; inactive = no such curve, though single readings can be large; an effect the other way counts as inactive or inconclusive.

Tests used:
[1] = qHTS assay to identify small molecule agonists of the sonic hedgehog signaling (Shh) pathway (AID 1259368; calls by dose curve; note: series mostly up to about 92 µM; nearly all actives have a fitted effect of over 15% in size)
Outline: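 NIH/3T3-derived 3T3Gli1-Luc cells carrying a stably integrated Gli1 response element–firefly luciferase reporter were plated, left 4 hr at 37 C, then given compounds in DMSO for 24 hr. Luminescence was read 30 min after adding luciferase reagent.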

[2] = qHTS assay to identify small molecule antagonists of the sonic hedgehog signaling (Shh) pathway (AID 1259369; calls by dose curve; note: nearly all actives have a fitted effect of over 45% in size)
Outline: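 NIH/3T3-derived 3T3Gli1-Luc cells with stably integrated Gli1-Luc reporter were preincubated 4hr at 37 C, then given compounds in DMSO plus Shh conditioned medium and incubated 24hr. Firefly luciferase luminescence read after 30min reagent at room temperature.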

[3] = molecular target: Estrogen receptor beta (Homo sapiens) (UniProt Q92731); test: qHTS assay to identify small molecule agonists of the estrogen receptor beta (ER-beta) signaling pathway (AID 1259377; active = well fitted activation curve with a large enough effect in the signal ratio in the repeat runs, not every such curve was filed as active; the % refers to the signal ratio)
Sequence of Estrogen receptor beta (Homo sapiens) (Q92731 whole entry, looked up): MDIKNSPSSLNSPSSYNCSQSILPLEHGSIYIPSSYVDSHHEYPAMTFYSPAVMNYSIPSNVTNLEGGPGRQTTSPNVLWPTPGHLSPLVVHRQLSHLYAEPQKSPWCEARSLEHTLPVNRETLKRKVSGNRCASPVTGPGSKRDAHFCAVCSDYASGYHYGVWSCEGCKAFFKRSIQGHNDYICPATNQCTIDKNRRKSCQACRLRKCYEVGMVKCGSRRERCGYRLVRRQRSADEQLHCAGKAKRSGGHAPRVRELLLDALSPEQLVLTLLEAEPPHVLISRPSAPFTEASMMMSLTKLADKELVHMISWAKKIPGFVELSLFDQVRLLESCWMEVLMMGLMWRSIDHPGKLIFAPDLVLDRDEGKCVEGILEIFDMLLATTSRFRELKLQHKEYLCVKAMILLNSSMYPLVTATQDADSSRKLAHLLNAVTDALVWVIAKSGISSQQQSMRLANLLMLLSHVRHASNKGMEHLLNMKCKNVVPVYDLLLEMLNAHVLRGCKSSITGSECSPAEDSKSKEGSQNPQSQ
Outline: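 Read-out: beta-lactamase FRET fluorescence. Cell line: ER-beta-UAS-bla HEK293T in 2% charcoal-stripped FBS. Exposure: 16 hr at 37C. Substrate step: 2 h at room temperature.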

[4] = qHTS assay to identify small molecule agonists of the androgen receptor (AR) signaling pathway in the presence of an antagonist - cell viability counter screen (AID 1259379); note: series mostly up to about 92 µM; nearly all actives have a fitted effect of over 25% in size
Outline: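 MDA-kb2 human breast carcinoma cells (stable MMTV-luciferase, AR/GR responsive) were seeded 3,000 cells/well, pre-incubated 5 hr at 37C without CO2, then given 3.0uM nilutamide and compounds at 15 concentrations for 16 hr. Viability was read by CellTiter-Fluor fluorescence.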

[5] = qHTS assay to identify small molecule agonists of the estrogen receptor beta (ER-beta) signaling pathway - cell viability counter screen (AID 1259380); note: nearly all actives have a fitted effect of over 30% in size
Outline: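 ER-beta-UAS-bla HEK293T cells in medium with 2% charcoal-stripped FBS were preincubated 6 hr at 37C, dosed with compound in DMSO for 16 hr, then after the bla read, CellTiter-Glo was added for 30 min at room temperature; luminescence recorded.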

[6] = molecular target: Androgen receptor (Homo sapiens) (UniProt P10275); test: qHTS assay to identify small molecule agonists of the androgen receptor (AR) signaling pathway in the presence of an antagonist (AID 1259381; calls by dose curve; note: nearly all actives have a fitted effect of over 15% in size)
Sequence of Androgen receptor (Homo sapiens) (P10275 whole entry, looked up): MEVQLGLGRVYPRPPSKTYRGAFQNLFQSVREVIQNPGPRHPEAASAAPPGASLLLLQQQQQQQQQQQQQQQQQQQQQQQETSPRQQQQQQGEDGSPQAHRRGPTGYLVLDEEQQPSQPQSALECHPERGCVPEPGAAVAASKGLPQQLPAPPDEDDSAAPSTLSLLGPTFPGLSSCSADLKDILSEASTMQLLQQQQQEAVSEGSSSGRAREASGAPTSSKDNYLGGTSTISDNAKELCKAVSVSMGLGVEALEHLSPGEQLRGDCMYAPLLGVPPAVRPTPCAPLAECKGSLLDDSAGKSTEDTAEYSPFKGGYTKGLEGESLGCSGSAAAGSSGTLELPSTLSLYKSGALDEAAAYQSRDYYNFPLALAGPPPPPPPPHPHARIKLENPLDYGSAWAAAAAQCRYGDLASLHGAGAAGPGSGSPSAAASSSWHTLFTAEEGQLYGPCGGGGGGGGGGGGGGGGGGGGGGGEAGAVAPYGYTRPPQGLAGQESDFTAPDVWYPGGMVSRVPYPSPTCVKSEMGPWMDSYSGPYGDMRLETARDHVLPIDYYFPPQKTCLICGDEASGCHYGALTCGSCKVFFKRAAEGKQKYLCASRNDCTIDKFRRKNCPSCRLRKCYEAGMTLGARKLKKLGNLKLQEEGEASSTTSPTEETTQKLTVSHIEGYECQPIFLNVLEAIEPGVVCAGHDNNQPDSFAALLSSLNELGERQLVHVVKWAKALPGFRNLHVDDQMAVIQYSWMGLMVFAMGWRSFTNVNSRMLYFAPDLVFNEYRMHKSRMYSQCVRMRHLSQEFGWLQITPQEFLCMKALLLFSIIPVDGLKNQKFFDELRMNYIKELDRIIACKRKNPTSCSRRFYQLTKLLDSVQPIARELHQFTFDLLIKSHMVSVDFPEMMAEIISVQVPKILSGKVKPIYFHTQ
Outline: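 MDA-kb2 human breast carcinoma cells carrying an MMTV-luciferase reporter (AR- and GR-responsive) were treated with compounds at 15 concentrations plus 3.0uM final nilutamide for 16hr at 37C without CO2; luminescence was read after ONE-Glo addition.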

[7] = qHTS assay to identify small molecule antagonists of the estrogen receptor beta (ER-beta) signaling pathway - cell viability counter screen (AID 1259382);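 note: HEK293T cells carrying ER-beta-UAS-bla reporter stimulated with estradiol; series mostly up to about 92 µM; nearly all actives have a fitted effect of over 55% in size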
Outline: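 ER-beta-UAS-bla HEK293T cells (2,000/well, 2% charcoal-stripped FBS) were pre-incubated 6 hr at 37C, then given compound plus 1nM final 17-beta-estradiol for 16 hr. Viability was read in the same wells by CellTiter-Glo luminescence after 30 min at room temperature.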

[8] = molecular target: Estrogen receptor (Homo sapiens) (UniProt P03372); test: qHTS assay to identify small molecule agonists of the estrogen receptor alpha (ER-alpha) signaling pathway in the presence of an antagonist (AID 1259383; calls by dose curve; note: top concentration of the series differs between compounds; nearly all actives have a fitted effect of over 15% in size)
Sequence of Estrogen receptor (Homo sapiens) (P03372 whole entry, looked up): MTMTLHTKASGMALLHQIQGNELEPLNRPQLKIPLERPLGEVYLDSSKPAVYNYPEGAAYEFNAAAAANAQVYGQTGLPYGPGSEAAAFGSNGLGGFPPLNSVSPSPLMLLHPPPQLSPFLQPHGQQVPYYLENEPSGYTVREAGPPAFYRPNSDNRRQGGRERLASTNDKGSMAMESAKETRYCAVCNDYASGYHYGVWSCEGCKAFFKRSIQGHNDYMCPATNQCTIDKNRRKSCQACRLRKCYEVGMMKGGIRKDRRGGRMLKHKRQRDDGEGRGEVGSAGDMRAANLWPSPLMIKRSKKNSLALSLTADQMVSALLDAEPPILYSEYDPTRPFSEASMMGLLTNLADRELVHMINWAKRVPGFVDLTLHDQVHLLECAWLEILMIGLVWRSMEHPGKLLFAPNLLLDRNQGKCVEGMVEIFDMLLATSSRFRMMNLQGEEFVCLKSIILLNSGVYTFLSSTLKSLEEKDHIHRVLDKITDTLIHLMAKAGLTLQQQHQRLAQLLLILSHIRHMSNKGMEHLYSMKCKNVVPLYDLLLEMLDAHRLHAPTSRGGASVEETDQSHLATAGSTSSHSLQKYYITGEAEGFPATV
Outline: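 VM7Luc4E2 cells (endogenous full-length ER-alpha, 4×ERE-luciferase) were precultured 5 days in phenol red-free medium with 10% charcoal-stripped FBS, given 10.0nM ICI-182,780 (final), then treated with compounds at 15 concentrations for 22hr at 37C; luminescence read with ONE-Glo.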

[9] = molecular target: Thyrotropin receptor (Homo sapiens) (UniProt P16473); test: qHTS assay to identify small molecule antagonists of the thyroid stimulating hormone receptor (TSHR) signaling pathway (AID 1259385; calls by dose curve; note: nearly all actives have a fitted effect of over 20% in size)
Sequence of Thyrotropin receptor (Homo sapiens) (P16473 whole entry, looked up): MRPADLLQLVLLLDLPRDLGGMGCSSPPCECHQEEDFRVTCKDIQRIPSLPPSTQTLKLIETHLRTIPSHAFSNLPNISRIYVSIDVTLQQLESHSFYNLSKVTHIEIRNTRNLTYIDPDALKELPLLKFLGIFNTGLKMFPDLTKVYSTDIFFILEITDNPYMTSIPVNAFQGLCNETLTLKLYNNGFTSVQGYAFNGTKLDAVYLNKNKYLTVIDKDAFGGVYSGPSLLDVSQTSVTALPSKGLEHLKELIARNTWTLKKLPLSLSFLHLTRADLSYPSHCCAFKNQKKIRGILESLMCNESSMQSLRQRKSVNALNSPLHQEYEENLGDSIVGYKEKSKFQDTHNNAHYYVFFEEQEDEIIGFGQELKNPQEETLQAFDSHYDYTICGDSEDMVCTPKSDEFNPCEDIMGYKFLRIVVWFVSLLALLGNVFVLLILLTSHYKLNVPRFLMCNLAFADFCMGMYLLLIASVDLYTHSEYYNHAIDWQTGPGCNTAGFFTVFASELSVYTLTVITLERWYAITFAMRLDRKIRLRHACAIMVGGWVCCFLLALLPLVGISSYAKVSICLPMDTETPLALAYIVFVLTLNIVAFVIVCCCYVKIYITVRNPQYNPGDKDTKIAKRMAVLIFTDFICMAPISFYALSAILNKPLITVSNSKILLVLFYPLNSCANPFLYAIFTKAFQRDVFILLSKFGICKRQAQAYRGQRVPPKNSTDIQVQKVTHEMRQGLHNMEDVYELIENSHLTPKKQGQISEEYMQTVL
Outline: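 Antagonist mode: compound-treated TSHR-expressing HEK293 cells were stimulated with 1.5 ng/mL TSH (final) in presence of Ro20-1724 for 30 min at RT. HTRF cAMP detection after 1 h; each compound tested at 15 concentrations, triplicate.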

[10] = qHTS assay to identify small molecule agonists of the estrogen receptor alpha (ER-alpha) signaling pathway in the presence of an antagonist - cell viability counter screen (AID 1259386);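 note: series mostly up to about 92 µM; cells exposed to compounds for 22 h at 37 °C before the viability read; nearly all actives have a fitted effect of over 30% in size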
Outline: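 VM7Luc4E2 cells (endogenous full-length ER-alpha, 4×ERE-luciferase) were held 5 days in phenol red-free medium with 10% charcoal-stripped FBS, plated, then given 10.0nM ICI-182,780 and compounds at 15 concentrations for 22hr at 37C; viability read by CellTiter-Fluor fluorescence.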

[11] = molecular target: Progesterone receptor (Homo sapiens) (UniProt P06401); test: qHTS assay to identify small molecule agonists of the progesterone receptor (PR) signaling pathway (AID 1346784; calls by dose curve; note: nearly all actives have a fitted effect of over 30% in size)
Sequence of Progesterone receptor (Homo sapiens) (P06401 whole entry, looked up): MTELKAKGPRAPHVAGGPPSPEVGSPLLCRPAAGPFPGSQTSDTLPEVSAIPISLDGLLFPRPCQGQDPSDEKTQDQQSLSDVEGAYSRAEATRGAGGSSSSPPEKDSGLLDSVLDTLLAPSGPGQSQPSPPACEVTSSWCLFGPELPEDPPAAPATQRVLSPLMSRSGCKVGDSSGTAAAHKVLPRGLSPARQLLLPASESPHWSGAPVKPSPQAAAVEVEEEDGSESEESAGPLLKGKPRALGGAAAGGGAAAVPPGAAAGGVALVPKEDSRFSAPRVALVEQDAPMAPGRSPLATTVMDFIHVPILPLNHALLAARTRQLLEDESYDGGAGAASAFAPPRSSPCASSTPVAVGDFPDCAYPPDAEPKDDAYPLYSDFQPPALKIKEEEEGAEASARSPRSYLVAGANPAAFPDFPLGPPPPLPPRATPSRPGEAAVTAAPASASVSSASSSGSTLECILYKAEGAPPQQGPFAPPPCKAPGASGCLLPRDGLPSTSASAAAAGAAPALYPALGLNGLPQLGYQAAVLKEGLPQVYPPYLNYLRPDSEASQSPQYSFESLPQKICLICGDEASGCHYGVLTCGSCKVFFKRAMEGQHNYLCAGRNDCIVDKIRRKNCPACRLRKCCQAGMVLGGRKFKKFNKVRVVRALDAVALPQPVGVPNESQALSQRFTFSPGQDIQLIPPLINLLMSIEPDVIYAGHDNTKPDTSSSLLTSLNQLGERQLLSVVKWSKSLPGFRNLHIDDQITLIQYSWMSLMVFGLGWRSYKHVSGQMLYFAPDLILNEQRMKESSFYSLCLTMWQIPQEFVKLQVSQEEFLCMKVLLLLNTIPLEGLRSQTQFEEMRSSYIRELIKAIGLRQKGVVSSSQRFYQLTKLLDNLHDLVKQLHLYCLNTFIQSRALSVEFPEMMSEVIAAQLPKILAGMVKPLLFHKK
Outline: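 Compounds were tested for PR agonism in HEK 293T cells bearing a beta-lactamase gene under UAS control. Treatment lasted 16 hr at 37C; signal came from fluorescence of a FRET substrate.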

[12] = qHTS assay to identify small molecule antagonists of the progesterone receptor (PR) signaling pathway - cell viability counter screen (AID 1346798); note: series mostly up to about 92 µM; nearly all actives have a fitted effect of over 50% in size
Outline: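 Following a 4 hr attachment, PR-UAS-bla HEK293T cells in charcoal-stripped FBS medium were exposed to compounds with R5020 for 16 hr; CellTiter-Glo was added and luminescence read after 30 min at room temperature.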

[13] = qHTS assay to identify small molecule antagonists of the TGF-beta/Smad signaling pathway - cell viability counter screen (AID 1346824); note: nearly all actives have a fitted effect of over 50% in size
Outline: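 Cytotoxicity counter-screen run in the same wells as the beta-lactamase Smad reporter read: CellTiter-Glo luminescence after 30 min at room temperature. HEK 293T SBE-bla cells had 5 hr compound exposure at 37 C with TGF-beta1 (0.25 ng/mL stock).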

[14] = qHTS assay to identify small molecule agonists of the TGF-beta/Smad signaling pathway - cell viability counter screen (AID 1346829); note: top concentration of the series differs between compounds; nearly all actives have a fitted effect of over 45% in size
Outline: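 Same-well cytotoxicity: CellTiter-Glo added after the 2 hr room-temperature beta-lactamase substrate step, luminescence measured 30 min later; cells had 5 hr of compound at 37 C.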

[15] = molecular target: Thyrotropin-releasing hormone receptor (Homo sapiens) (UniProt P34981); test: qHTS assay to identify small molecule antagonists of the thyrotropin-releasing hormone receptor (TRHR) signaling pathway (AID 1346877; active = well fitted inhibition curve with a large enough effect in the repeat runs, not every such curve was filed as active; note: series mostly up to about 51 µM)
Sequence of Thyrotropin-releasing hormone receptor (Homo sapiens) (P34981 whole entry, looked up): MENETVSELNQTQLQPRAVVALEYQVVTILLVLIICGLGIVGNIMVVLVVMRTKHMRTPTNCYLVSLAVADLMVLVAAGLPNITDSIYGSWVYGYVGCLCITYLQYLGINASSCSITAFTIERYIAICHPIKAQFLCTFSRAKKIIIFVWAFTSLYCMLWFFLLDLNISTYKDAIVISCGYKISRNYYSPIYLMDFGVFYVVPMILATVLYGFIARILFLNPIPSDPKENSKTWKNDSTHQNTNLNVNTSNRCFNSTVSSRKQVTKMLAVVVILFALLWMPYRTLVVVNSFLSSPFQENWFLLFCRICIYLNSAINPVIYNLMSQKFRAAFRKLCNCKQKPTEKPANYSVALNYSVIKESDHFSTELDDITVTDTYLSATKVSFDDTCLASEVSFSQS
Outline: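 TRHR-expressing HEK293 cells were seeded, cultured 18 h at 37 °C, then loaded with calcium dye for 2 h. Compounds were pre-incubated 5 min at room temperature before 1 nM TRH (final) was added, and kinetic fluorescence was recorded for 3 min.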

[16] = qHTS assay to identify small molecule agonists or antagonists of the thyroid stimulating hormone receptor (TSHR) signaling pathway - wild type cell line counter screen (AID 1259384; calls by dose curve)
Outline: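 Counter screen in untransfected Hek293: compounds (15-point titration, triplicate) plus phosphodiesterase inhibitor Ro20-1724 added after 18 h plating; 30 min RT. Intracellular cAMP via competitive d2/cryptate immunoassay, 1 h incubation.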

[17] = molecular target: Progesterone receptor (Homo sapiens) (UniProt P06401); test: qHTS assay to identify small molecule antagonists of the progesterone receptor (PR) signaling pathway (AID 1346795; active = well fitted inhibition curve with a large enough effect in the signal ratio in the repeat runs, not every such curve was filed as active; the % refers to the signal ratio)
Outline: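 In HEK293T cells bearing the PR-UAS-bla reporter, compound effects on promegestone-driven (1 nM) beta-lactamase expression are assessed after 16 hr using a fluorescent FRET substrate incubated 2 hr at room temperature.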

[18] = qHTS assay to identify small molecule agonists of the progesterone receptor (PR) signaling pathway - cell viability counter screen (AID 1346799; calls by dose curve; note: nearly all actives have a fitted effect of over 45% in size)
Outline: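 Here, 3,000 PR-UAS-bla HEK293T cells per well were treated with compounds for 16 hr after a 6 hr preincubation at 37C and 5% CO2; cell viability is the CellTiter-Glo luminescence signal.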

[19] = qHTS assay to identify small molecule agonists of the TGF-beta/Smad signaling pathway (AID 1346859; active = well fitted activation curve with a large enough effect in the signal ratio in the repeat runs, not every such curve was filed as active; the % refers to the signal ratio; note: series mostly up to about 77 µM)
Outline: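 Each well held 4,000 SBE-bla HEK 293T cells incubated overnight before compound addition; 5 hr later the cleavable FRET substrate went on for 2 hr at room temperature, and fluorescence was read at two emissions.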

Measured: Potency

CC(=O)NCc1c(I)c(NC(C)=O)c(I)c(C(=O)O)c1I
not listed: [16] | [17] | [18] | [19]
inactive: all other assays above

CCn1ccc(NS(=O)(=O)c2ccc(N)cc2)nc1=O
not listed: [6] | [15] | [19]
inactive: all other assays above

COc1cc(NS(=O)(=O)c2ccc(N)cc2)nc(OC)n1
not listed: [9] | [16] | [18]
inactive: all other assays above

C[C@@H](O)[C@H]1C(=O)N2C(C(=O)O)=C(SCCN=CN)C[C@H]12
not listed: [6]
inactive: all other assays above

CN(C)C(=O)CNC(=O)Cc1ccccc1
not listed: [6] | [15] | [19]
inactive: all other assays above

O=C(OCc1ccccc1)C(=O)OCc1ccccc1
not listed: [15] | [17]
inactive: all other assays above

CC(C)OC(=O)CCCCC(=O)OC(C)C
not listed: [6] | [10] | [18]
inactive: all other assays above

CCCOC(=O)C(C)O (configuration not stated)
not listed: [9]
inactive: all other assays above
